Structures are written as SMILES. The source made the active and inactive calls. The calls were made as follows: active = hit-call score of the fitted dose curve at least 0.9, where 1 is the maximum; inactive = score below 0.9.

This assay can be described thus: ATG_FoxO_CIS: Attagene CIS-FACTORIAL HepG2 Assay for human Forkhead box O (FoxO) (AID 2282943). Particulars: HepG2 Attagene cis-reporter, FoxO element, mRNA; actives raise or lower the signal. The method, then: ATG_CIS is a cell-based, multiplexed-readout assay that uses HepG2, a human liver cell line, with measurements taken at 24 hours after chemical dosing in a 24-well plate.ATG_FoxO_CIS is one of 52 assay component(s) measured or calculated from the ATG_CIS assay. It is designed to make measurements of mRNA induction, a form of inducible reporter, as detected with fluorescence intensity signals by Reverse transcription polymerase chain reaction (RT-PCR) and Capillary electrophoresis technology.Data from the assay component ATG_FoxO_CIS was analyzed into 1 assay endpoint. This assay endpoint, ATG_FoxO_CIS, was analyzed with bidirectional fitting relative to DMSO as the negative control and baseline of activity. Using a type of inducible reporter, measures of mRNA for gain or loss-of-signal activity can be used to understand the reporter gene at the transcription factor-level as they relate to the gene FOXO1 and FOXO3. Furthermore, this assay endpoint can be referred to as a primary readout, because this assay has produced multiple assay endpoints where this one serves a reporter gene function. To generalize the intended target to other relatable targets, this assay endpoint is annotated to the dna binding intended target family, where the subfamily is forkhead box protein.
Human liver HepG2 cells are transiently transfected with multiple reporter transcription units (MRTUs) in 6-well plates using FuGene 6 reagent (Roche; 3 ml FuGene/1 mg DNA). The MRTU constructs are regulated by a cis-regulating element (promoter). […] A major difference between the CIS and TRANS system is that in CIS activities of endogenous TFs are measured, whereas the TRANS assay evaluates changes in activities of exogenous, chimeric NR-Gal4 proteins. […] At the end of 24 hour incubation, total RNA was isolated using TriZol reagent (Invitrogen). The isolated RNA is then reverse-transcribed using oligo(dT) primer and Mo-MLV reverse transcriptase (Invitrogen) with DNAse I (Ambion) treatment for 30 min. The one-tenth of the produced cDNA was amplified by PCR using Taq DNA polymerase (Invitrogen) and two reporter sequence-specific primers. The PCR products were fluorescently labeled by primer extension with 6-arboxyfluorescein (6-FAM) 5'-labeled reporter sequence-specific primer (2 min at 95 C, 20 s at 68 C and 10 min at 72 C) and these products were digested with 5U of HpaI (New England Biolabs) for 2h at 37 C. The fragments were purified using Qiaquick PCR columns (Qiagen), analyzed on an ABI 3130xL genetic analyzer (Applied Biosystems) with peak positions identified by using a set of X-rhodamine (ROX)-labeled MapMarker1000 molecular weight standards (BioVentures). The raw capillary electrophoresis data was processed using Attagraph software (Attagene).
For the compound `CCOc1ccc(N=Nc2ccc(C=Cc3ccc(N=Nc4ccc(OCC)cc4)cc3S(=O)(=O)O)c(S(=O)(=O)O)c2)cc1`, the result was inactive.
On the same count and under the same terms, with `C=C(CC(=O)O)C(=O)O` the entry was “inactive”; with `CCC(=O)O[C@@H]1C[C@H]2CC[C@]1(C)C2(C)C`, “inactive”.
Usually AC50 stands for the midpoint of the concentration-response curve, whichever way the signal moves. As for `Clc1ccc(C(c2ccccc2Cl)C(Cl)Cl)cc1` (stereo not given), the AC50 is 69.8 µM (active).
Regarding `O=c1c(O)c(-c2ccc(O)cc2)oc2cc(O)cc(O)c12`, the call was inactive.
On the same count and under the same terms, under `CCOC(=O)CCc1ccccc1` stands “inactive”; under `CCCCN(CCCC)C(=O)N(CCCC)CCCC`, “inactive”; under `Cc1cccc(Nc2ccccc2)c1`, “inactive”.
Still for that read-out and setting: under `ClC(c1ccccc1)(c1ccccc1)c1ccccc1` stands “inactive”.
In the case of `CCOc1ccccc1O`, the compound was classed as inactive.
On to `C[N+](C)(C)CCCCCC[N+](C)(C)C`, for which the result was inactive.
Turning to `CC1C2CC(CC2C2CCCC(O)C2)C1(C)C` (stereo not given), the compound was called inactive.
Still for that read-out and setting: under `ON=C1CCCCC1` stands “inactive”.
The same measure, in the same setting: with `COc1cc(Cl)c(OC)cc1N` the entry was “inactive”; with `CCCC(=O)OCCc1ccccc1`, “inactive”.
Still for that read-out and setting: with `C=CCCC(=O)/C=C/C1C(C)=CCCC1(C)C` (stereo not given) the entry was “inactive”; with `COC(C)(C)CCCC(C)CC=O` (stereo not given), “inactive”; with `C=C[Si]1(C)O[Si](C)(C=C)O[Si](C)(C=C)O[Si](C)(C=C)O1` (stereo not given), “inactive”.
In the case of `c1ccc(CN(Cc2ccccc2)Cc2ccccc2)cc1`, the compound was classed as inactive.
Consider `CN1CCOCC1`, for which the result was inactive.
The same measure, in the same setting: under `Cc1ncc([N+](=O)[O-])n1CCO` stands “inactive”; under `C=Cc1ccc(C(C)(C)C)cc1`, “inactive”; under `COC(=O)C=C(C)CCC=C(C)C`, “inactive”.
`CCCCCC(C=O)=Cc1ccccc1`: the outcome was inactive.
On the same count and under the same terms, with `C[C@H]1C[C@@H](O)CC(C)(C)C1` the entry was “inactive”; with `CC(C)(N=C=O)c1cccc(C(C)(C)N=C=O)c1`, “inactive”.
`CC(O)C1CCCCC1` (stereo not given): the call was inactive.
In the case of `CCCCCc1ccco1`, the outcome was inactive.
As for `CC(=O)O[C@H]1C[C@@H]2CC[C@@]1(C)C2(C)C`, the call was inactive.
Still for that read-out and setting: under `CCCCCCC(C)(C)S` stands “inactive”; under `CCN(CC)C(=O)N(CC)CC`, “inactive”; under `C[Si]1(C)O[Si](C)(C)O[Si](C)(C)O1`, “inactive”.
Same read-out and setting: under `[Cl][Au]([Cl])[Cl]` stands “inactive”; under `O=C(CS)OCCOC(=O)CS`, “inactive”; under `CCCC(=O)C(CC)Sc1ccoc1C` (stereo not given), “inactive”.
Regarding `C[C@H]1O[C@@H](O[C@H]2[C@@H](O)C[C@H](O[C@H]3[C@@H](O)C[C@H](O[C@H]4CC[C@@]5(C)[C@H](CC[C@@H]6[C@@H]5C[C@@H](O)[C@]5(C)[C@@H](C7=CC(=O)OC7)CC[C@]65O)C4)O[C@@H]3C)O[C@@H]2C)C[C@H](O)[C@@H]1O`, the AC50 is 0.202 µM (active).
With `CCCCCCCCCCCC(=O)OC[C@@H](O)[C@H]1OC[C@H](O)[C@H]1O`, the result was inactive.
The same measure, in the same setting: under `CC(C)NCC(O)COc1ccc(CC(N)=O)cc1` (stereo not given) stands “inactive”; under `C=C(C)[C@@H]1CC=C(C)C(=O)C1`, “inactive”.
On the same count and under the same terms, with `CCOC(=O)C1OC1c1ccccc1` (stereo not given) the entry was “inactive”.

The record behind these values is PubChem BioAssay (EPA / NIEHS).
